Experimental data from ChEMBL document CHEMBL4513216, “Probing the Open Global Health Chemical Diversity Library for Multistage-Active Starting Points for Next-Generation Antimalarials” (ACS Infect Dis, 2020).
In all, about 69,000 compounds went through this assay and about 8,600 (12%) showed an effect of 50% or more. The sample as a whole holds a higher share of strong results than the screen did.

test system: Plasmodium berghei; assay: Screen against P. berghei liver stage (PbLuc), transformed with Luciferase, at 10uM; type: functional, HepG2; details: tested at 10 uM

SMILES | INHIBITION
COc1ccc(C(C)NC(=O)Cn2ccc(=O)n(C)c2=O)cc1OC (configuration not stated) | 31.9%
O=c1ccc2c(n1Cc1ccncc1)CCN(Cc1ccoc1)CC2 | -37.9%
Cc1cc(NCC2(O)CCOCC2)nc2ccccc12 | 71.7%
CCCn1nnnc1COC(=O)C1Cc2cc(Cl)ccc2O1 (configuration not stated) | 43.5%
CN(C)C1(CNC(=O)c2c(O)cc(Cl)cc2Cl)CCOCC1 | 54.8%
N#CCCN(Cc1cccnc1)C(=O)c1cc(Cl)c[nH]1 | 30.3%
Cn1cc(CN2CCC3(CC(=O)N(c4ccc5c(c4)OCO5)C3)C2)cn1 (configuration not stated) | 27.3%
Cc1cc(C(=O)NCc2ccnc(OCC(F)(F)F)c2)on1 | -20.893%
O=C(NCCO)NCC(c1ccccc1)N1CCc2sccc2C1 (configuration not stated) | 5.91%
Cc1ccnc(N2CCN(Cc3ccccc3)CC(O)C2)c1 (configuration not stated) | 43.9%
Cc1cc(C(=O)NC2CCC3(CCC(=O)N3CC3CC3)CC2)no1 (configuration not stated) | -1.12%
CCc1nc(C)c(C(=O)NCCN2CCCC2)s1 | -19.9%
NC(=O)c1cccnc1N1CCN(c2ncnc3c2CCNC3)CC1 | 31.7%
Cc1oncc1C(=O)N1CCOCC2(CCN(c3ccccn3)C2)C1 (configuration not stated) | 45.1%
COCC(=O)N1CC[C@@H](OCC2CC2)[C@@H]1Cc1cccnc1 | -31.4%
CC(C)c1cc(C(=O)N2CCN(c3ccc(F)c(Cl)c3)CC2)n(C)n1 | 50.8%
COCc1ncc(CN2C[C@@H](C(=O)O)[C@H](C(C)C)C2)cn1 | 24.2%
COCCS(=O)(=O)NC(C)c1cccc(C)c1C (configuration not stated) | 48.2%
Cn1cccc1CN(C(=O)CC(CC(=O)O)c1cccs1)C1CC1 (configuration not stated) | -42.1%
CNC(=O)Cn1ccc2ccc(NC(=O)NC(C)C(C)C)cc21 (configuration not stated) | 15.5%
CC(C)N(CC(N)=O)Cc1cccc(Br)c1 | 16.6%
Cc1ccc(C(=O)NCC(c2cnn(C)c2)N(C)C)c(O)c1 (configuration not stated) | 1.19%

SMILES | INHIBITION
CN1CCc2c(C#N)c(NCC3CCCO3)n3cnnc3c2C1 (configuration not stated) | -1.45%
COCCC(C)NC(=O)N1CCC(n2ccc(C(F)(F)F)n2)CC1 (configuration not stated) | 15.7%
CC(Cn1cccn1)n1cnc2ccc(F)cc2c1=O (configuration not stated) | 35%
COc1ccc(-n2ncc(C(C)NC3CCSCC3)c2C)cc1 (configuration not stated) | 53.8%
O=C(Cc1ccccc1)N1CCC2(CCN2Cc2ccc(F)cc2)C1 (configuration not stated) | 1.34%
CC(=O)c1ccc(N2CCC3(CCC(=O)N(C4CC4)C3)CC2)nc1 | -25.7%
Cc1cccc2[nH]c(C3CCCN3Cc3ccc(CO)o3)nc12 (configuration not stated) | -59.5%
CC(C)N1CCC(c2nccnc2Nc2ncccn2)CC1 | 42.4%
COC(=O)C(NC(=O)c1ccc(C)cc1C)c1cccnc1 (configuration not stated) | 42.4%
Cc1nc(CN(C)C2CCN(Cc3cccc4cccnc34)C2)no1 (configuration not stated) | 25.3%
CCN1CCCCC1C(=O)Nc1cccc(-c2nnc[nH]2)c1 (configuration not stated) | 19.7%
Cc1cc(C)c(C(=O)Nc2cccc(CN3CCC(CO)CC3)c2)o1 | -30%
CNC(=O)[C@@H]1COC[C@H]2CN(C(=O)COc3ccccc3)C[C@H]21 | 63%
Cn1ccc2c(C(=O)NCCCS(C)(=O)=O)cccc21 | 9.16%
O=C(C1CC1)N1CCC2(CCN2Cc2ccc(F)cc2)C1 (configuration not stated) | 9.97%
NC(=O)c1ccc(NC(=O)N2CCN(c3cccs3)CC2)c(F)c1 | 44.3%
Cc1cnc(-c2nc(NC3CC3)ncc2-c2onc(C)c2C)cn1 | 0.301%
COc1ccc(C2=CCN(C(=O)CN(C)CC(C)C#N)CC2)cc1 (configuration not stated) | 46.5%
Cc1ccc(C2CN(CCS(=O)(=O)C(C)C)CCO2)c(C)c1 (configuration not stated) | 30.7%
COc1ccc(CNC(=O)NCC(=O)NC2CC2)c(C(F)(F)F)c1 | 26.6%
CCc1cnc(N2CCC3(CC(=O)N(Cc4csc(C)n4)C3)C2)nc1 (configuration not stated) | 34.4%
COC(=O)c1cccn1C1CCN(Cc2cnc3ccccn23)CC1 | 66.8%

SMILES | INHIBITION
O=C(c1ccoc1)N1CCc2c(COCC3CC3)cncc2C1 | 64.9%
CC(C)c1nc(CN2CCOC(Cn3cncn3)C2)no1 (configuration not stated) | -15.5%
Cc1cc(C2CCCN2CC(=O)N(CCC#N)c2ccccc2F)on1 (configuration not stated) | 26.8%
Cc1cnc(C(=O)N2CCN(Cc3csc(C)n3)CC2)cn1 | -26.1%
COCCNC(=O)c1cc(C)nc(C2CCN(C)CC2)n1 | -22.5%
CCN(CC)C(=O)Nc1cccc(Oc2ccccn2)c1 | 20%
CC1CCCN(CCCNC(=O)c2cn(C)nc2-c2cccnc2)C1 (configuration not stated) | 13.2%
CC(C)[C@H](NS(C)(=O)=O)C(=O)NCc1cc(-c2ccco2)nn1C | 54.5%
Nc1nc(Cn2ccnc2-c2cc(CN3CCCC3)cs2)cs1 | 42.1%
O=C(Cc1ccc(F)c(Br)c1)NC1CCN(CC(F)F)CC1 | -60.4%
CCNc1cc2c(nn1)CCN(C(=O)C1CCc3ccccc31)C2 (configuration not stated) | 11.2%
CCOc1ccc(CN(CCC#N)CCN2CCOCC2)cc1OC | 55.4%
Cc1cc(C)nc(N2C[C@H]3OC(=O)N(CCc4cccc(Cl)c4)[C@H]3C2)n1 | -17.8%
CCSc1ccccc1C(=O)NCCN1CCC(c2cccs2)CC1 | 38%
CC(C)c1nc(CN2CCC(c3ccnn3CCO)CC2)no1 | 38.5%
Cc1ccc2c(n1)N(CC1CC1)CCN(C(=O)NC1CC1)C2 | 30.3%
O=C(c1ccccn1)C1CCCN(c2nccc(CCC(F)(F)F)n2)C1 (configuration not stated) | 35.1%
O=S(=O)(c1cccs1)N1CC[C@H]2[C@H]1CCN2CC1CC1 | 2.58%
Cn1c(CN2CCOCC2)cc(=O)c(O)c1CN1CCOCC1 | 5.58%
NCC1CCC(c2c(C(N)=O)sc3ccccc23)CC1 (configuration not stated) | 14.6%
Cc1cc(NC(=O)NCC(c2ccc(C)o2)N2CCOCC2)n(C)n1 (configuration not stated) | 45.7%
CCC(O)CN(Cc1cccc(C(=O)N(C)C)c1)c1ccccc1 (configuration not stated) | 2.93%

SMILES | INHIBITION
CC(C)C(Sc1nccn1C1CC1)C(=O)NCc1cccnc1 (configuration not stated) | 0.411%
CCOc1ccc(C(=O)Nc2c(C)nc3ccc(Cl)cn3c2=O)cc1 | 51.6%
CCS(=O)(=O)N1C[C@H]2CN(Cc3cccc(F)c3)C(=O)[C@H]2C1 | 3.58%
COc1cccc(N2CCN(Cc3nccc(OC)c3OC)CC2=O)c1 | 11.2%
CN1CCN(c2nsc(-c3ccccc3)c2C#N)CC1 | 33.3%
O=S(=O)(CCCNCCn1cccn1)c1ccccc1 | -42.8%
Cc1cc(CN2C[C@@H]3COC[C@]3(CNC(=O)N(C)C)C2)no1 | 45.1%
N#Cc1cnc2ccccc2c1N1CCN(C(=O)C2CCC2)CC1 | 90.6%
COCCN(Cc1ccc(F)cc1Cl)C(=O)c1ccncc1 | 21%
Cn1cccc1C(=O)N1C[C@H]2CN(Cc3cccc(F)c3)C[C@H]2C1 | 6.27%
O=C(Nc1ccccc1)C1=NOC2(CCCNC2)C1 (configuration not stated) | -4.02%
CC(C)C1CN(C(=O)c2cc(=O)[nH]c(=O)[nH]2)CCC(=O)N1CC1CC1 (configuration not stated) | 9.35%
Cc1ccnn1CCC(=O)N1CCN(C2CCc3ccccc3C2)CC1 (configuration not stated) | -5.08%
Cc1nc(C2(NCC(=O)NCCc3cccs3)CCCC2)no1 | -81.3%
CC(C)(C)c1n[nH]c(C2CN(C(=O)c3cnc[nH]3)CCO2)n1 (configuration not stated) | -42.1%
CCc1ccc(C2CC(=O)Nc3cc(NS(C)(=O)=O)ccc32)o1 (configuration not stated) | 85.3%
O=c1[nH]c2csnc2c(=O)n1Cc1ccc(Br)cc1 | 29.1%
CCC(C)N(Cc1cccnc1)Cc1ccc2c(c1)OCCO2 (configuration not stated) | 52.5%
CNC(=O)c1ccc(OC)c(NCc2ncc(-c3cccs3)o2)c1 | 61.1%
Cc1nc(C)c(CN2CCOC[C@H](Oc3ccccc3)C2)s1 | 71.4%
c1cnn(CC2CCCN2c2ncnc3ccsc23)c1 (configuration not stated) | 57.8%
COc1ccccc1CN1CCC(O)(Cn2ccc3ncccc32)CC1 | 14.7%

SMILES | INHIBITION
COCc1nc(CNc2cc(C)nc(-c3ccccc3)n2)no1 | -7.81%
Cc1cccc(=O)n1CCCNc1nc(N(C)C)nc2c1CCNC2 | 10.9%
CCc1ccc(NC(=O)N2C[C@@H]3C[C@H](C(=O)NC4CCC4)[C@H](C2)O3)cc1 | -50%
C=C(C)Cn1nc(C)c(CN2CCN(C3CCCCC3)C(=O)C2)c1C | 13.85%
N#Cc1cccc(C(=O)NS(=O)(=O)c2ccc(C#N)c(Cl)c2)c1 | 50.7%
O=C(CCc1ccsc1)Nc1cnccc1O | -3.43%
CN1CCN(c2ncccn2)CC1C(N)=O (configuration not stated) | -7.66%
CCCNS(=O)(=O)c1cnccc1N1CCN(C(C)C)CC1 | -15.5%
O=C(Cc1ccccn1)N1C[C@H]2CC[C@@H](C1)N(Cc1ccccc1)C2=O | -4.86%
Cc1cc(NC2CCC(=O)N(C)C2)n2nccc2n1 (configuration not stated) | -41.8%
O=C(c1cc(-c2ccccc2)nc2onc(C3CC3)c12)N1CC[C@H](O)C1 | 73%
CN1CCC(c2n[nH]c3ncccc23)C1 (configuration not stated) | -10.5%
Nc1cc(N2CCCC(COc3ccc(F)cc3)C2)ncn1 (configuration not stated) | 23.7%
Cc1ccc2c(c1)OCCN2C(=O)c1ccc(=O)n(C)c1 | 8.48%
O=C(O)COCC(=O)NC1CC2(CCCCC2)Oc2ccccc21 (configuration not stated) | 3.91%
COCCNC(=O)c1sc(Nc2ccc(Cl)cn2)nc1C | 67.9%
Cc1cccc(CN2CCn3c(C(=O)N(C)C)cnc3C2)c1 | 50.9%
CNC(=O)NC(=O)C(C)N1CCN(c2ccc(C#N)cc2F)CC1 (configuration not stated) | 11.8%
CCC1(CC)Cc2ccccc2-c2nc(CN(C)C)nc(O)c21 | 53.7%
